Screens: PubChem, The Scripps Research Institute Molecular Screening Center
Hits are enriched below; roughly 3.4% of the tested compounds scored in any of these assays.
FBW7 activator: activators of human E3 ligase FBW7; Q969H0; actives 0.13% (n = 650,000); AlphaScreen FBW7–phospho-cyclin E peptide binding, activator screen; normalized activity (activation), % at 26.1 µM; in the data active = normalized activity above about 1.9%;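 also: purified mutant Fbw7 with reduced substrate affinity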
TEAD-YAP block: TEAD-YAP interaction inhibition | HEK-TIYL cells, TEAD-Gal4/YAP UAS-luciferase luminescence | inhibition, % at 9.12 µM | actives 1.4% (n = 640,000) | AID 1259422; in the data active = inhibition above about 32%;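 also: 0% = median of test compound wells and 100% = reference inhibitor wells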
MITF inh: inhibitors of human MITF; AID 1259374; O75030; AlphaScreen MITF homodimerization, bead proximity signal; inhibition, % at 2.6 µM; actives 0.91% (n = 650,000); in the data active = inhibition above about 50%;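 also: 0% = vehicle wells with protein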
GPR151 activ: human GPR151 activation; Q8TDV0; PathHunter beta-arrestin GPR151 cells, luminescence; activation, % at 11.2 µM; actives 1% (n = 650,000); AID 1508602; in the data active = activation above about 4.9%;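 also: 0% = median of compound wells and 100% = cells with positive control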
Active calls of the source: *; / = no result given.

SMILES	FBW7 activator	TEAD-YAP block	MITF inh	GPR151 activ
Cc1nnc(SCc2ccccn2)n1CCN1CCOCC1	0	-1	-1	1
N=C1SCC(=O)N1c1ncc(Cc2cccc(C(F)(F)F)c2)s1	0	23	10	-2
Cc1cccc(C(=O)N[C@H](C(=O)Nc2nc3ccccc3[nH]2)C(C)C)c1	0	66*	-11	0
CCOC(=O)c1ccc(Nc2ccc3nonc3c2[N+](=O)[O-])cc1	0	7	4	1
CCOC(=O)c1c(N)sc2c1CCN(C)C2	0	5	2	1
CCOc1ccc(/C=N/NC(=O)c2cc(C)[nH]n2)c(O)c1	0	-11	12	0
CO[C@H]1O[C@@H]2O[C@@]3(C)CC[C@H]4[C@H](C)CC[C@@H]([C@H]1C)[C@@]24OO3	0	2	9	1
COc1ccccc1C(=O)Nc1ccc2nc(N3CCN(c4ncccn4)CC3)cc(C)c2c1	0	25	-7	0
COc1ccc(-c2cc(C(=O)Nc3ccc(Oc4ccccc4)cc3)c3ccccc3n2)cc1OC	0	1	13	1
CCOC(=O)c1[nH]c(C)c(C(=O)Nc2cc(F)ccc2F)c1C	0	42*	15	0
Cc1cnc(Nc2ccc(-n3ccnc3)cc2)nc1Nc1ccc2c(c1)OCO2	0	60*	2	-2
O=C(CN1C(=O)/C(=C\c2ccccc2)Oc2ccccc21)NC1CCCCC1	1	-3	7	-1
CCOC(=O)c1c(NC(=O)c2ccc(S(=O)(=O)N3CC(C)OC(C)C3)cc2)sc2c1CCN(CC)C2 (configuration not stated)	0	2	22	-1
O=C(Oc1ccc(Br)cc1C1NC(=O)c2c(sc3c2CCCC3)N1)c1ccccc1 (configuration not stated)	0	-16	-11	0
CC(=O)N1c2ccccc2NC2=C(C(=O)CCC2)C1c1ccccc1 (configuration not stated)	0	37*	2	-1
Cc1cc(C)cc(OCCNC(=O)C(C(C)C)N2C(=O)c3ccccc3C2=O)c1 (configuration not stated)	0	26	-3	-1
O=C(NCc1cccnc1)C1(c2cccs2)CCOCC1	0	3	3	0
O=C(NCCc1ccccc1)c1ccc2c(c1)NC(=O)c1ccccc1S2	0	53*	-1	0
O=C(CSc1n[nH]c(=O)n1Cc1ccccc1)Nc1ccc(Br)cc1F	0	34*	-1	3
CCN(CC)S(=O)(=O)c1cccc(-c2nnc(SCc3ccc(C#N)cc3)o2)c1	0	8	-3	3
CCN1/C(=C/c2ccc3ccccc3[n+]2CC)Sc2ccc(Br)cc21	-1	71*	16	1
N#Cc1ccc(-c2cnc3ccc(NCCc4ccccn4)nn23)cc1	2	63*	13	-1
Cc1nc2sc(-c3ccccc3)cc2c(=O)[nH]1	0	66*	-1	-4
C=CCNc1nc(Cl)nc(N2CCCCC2)n1	1	-8	9	0
Cc1ncn(-c2ccc(Nc3ncc4cccc(-c5cccnc5)c4n3)cc2)n1	1	46*	15	0
SMILES	FBW7 activator	TEAD-YAP block	MITF inh	GPR151 activ
Cc1nc2cc(-c3nc4ccccc4s3)ccc2n1-c1ccccc1	0	59*	-13	2
O=C(CSCC(=O)N1CCCCC1)Nc1nc(-c2cccs2)cs1	0	-5	10	-1
Cc1cccc(NC(c2ccc3c(c2)OCO3)c2ccc3cccnc3c2O)n1 (configuration not stated)	0	80*	15	0
CN(C)S(=O)(=O)c1ccc(C(=O)Nc2ccc(-c3nc4ccccc4[nH]3)cc2)cc1	5.0*	-41	-31	1
CC(C)n1cnc2c(NCc3cccnc3)nc(N3CCCC3CO)nc21 (configuration not stated)	0	33*	-3	-1
O=C(NCCOc1ccccc1)c1csc(Nc2ccc(-n3ccnc3)cc2)n1	0	45*	15	2
CC(C)C(NC(=O)c1cccs1)C(=O)Nc1nc2ccccc2s1 (configuration not stated)	0	10	20	3
CC(=NCCc1ccccn1)c1c(C)[nH]n(-c2ccc([N+](=O)[O-])cc2)c1=O	0	-10	-1	0
